# PubChem BioAssay (NCATS)
# Inconclusive results are not listed. A call without a number means that no potency is given here. Activity calls are given as the source filed them. Calls follow the shape of the dose curve; as a rule, active = well fitted curve in the direction sought with a large enough effect; inconclusive = small, poorly fitted or top-dose-only effect, or another doubt; inactive = no such curve, though single readings can be large; an effect the other way counts as inactive or inconclusive.
# Legend:
# [1] = qHTS of pediatric cancer cell lines to identify multiple opportunities for drug repurposing: Primary screen for TC32 cells (AID 1347089); also: nearly all actives have a fitted effect of over 60% in size; also: potency is read from the fitted curve at half-maximal effect
# In short: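 qHTS, TC32, 48 h drug treatment, CellTiter-Glo luminescence as a proxy for metabolically active cells; primary top concentration 46 µM (MIPE 11-pt, NPC 8-pt); confirmatory 11-pt.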
# [2] = qHTS of pediatric cancer cell lines to identify multiple opportunities for drug repurposing: Primary screen for DAOY cells (AID 1347090); also: nearly all actives have a fitted effect of over 55% in size; also: potency is read from the fitted curve at half-maximal effect
# In short: (§1)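 Viability measured as metabolically active cells via CellTiter-Glo luminescence following 48 hours of compound exposure, 11-point dilutions in confirmatory testing. 500-1,000 cells/well plated 5 hours before dosing; controls were DMSO and 2.3 µM bortezomib.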
# [3] = qHTS of pediatric cancer cell lines to identify multiple opportunities for drug repurposing: Primary screen for SJ-GBM2 cells (AID 1347091); also: potency is read from the fitted curve at half-maximal effect
# In short: as §1
# [4] = qHTS of pediatric cancer cell lines to identify multiple opportunities for drug repurposing: Primary screen for SK-N-MC cells (AID 1347093); also: potency is read from the fitted curve at half-maximal effect
# In short: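 Metabolically active cells were quantified by ATP-dependent luminescence (CellTiter-Glo, 15 min at room temperature) following 48 h treatment. Cells had been plated at 500-1,000 per well and settled for 5 h beforehand.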
# [5] = qHTS of pediatric cancer cell lines to identify multiple opportunities for drug repurposing: Primary screen for BT-37 cells (AID 1347094); also: potency is read from the fitted curve at half-maximal effect
# In short: (§2)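 500-1,000 cells/well; 5 h pre-incubation 37 °C/5% CO2; compound pinned; 48 h; CellTiter-Glo, 15 min RT; luminescence. MIPE 11-pt from 0.78 nM, NPC 8-pt from 0.59 nM final. Bortezomib 2.3 µM final as positive control.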
# [6] = qHTS of pediatric cancer cell lines to identify multiple opportunities for drug repurposing: Primary screen for U-2 OS cells (AID 1347096); also: nearly all actives have a fitted effect of over 50% in size; also: potency is read from the fitted curve at half-maximal effect
# In short: (§3)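 Viability after 48 h compound treatment at 37C, 500-1,000 cells/well, read as ATP luminescence with CellTiter-Glo. Primary screens used 11-point (MIPE, 0.78 nM-46 µM) or 8-point (NPC, 0.59 nM-46 µM) final concentrations; follow-up screens used 11-point dilutions.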
# [7] = qHTS of pediatric cancer cell lines to identify multiple opportunities for drug repurposing: Primary screen for Saos-2 cells (AID 1347097); also: nearly all actives have a fitted effect of over 40% in size; also: potency is read from the fitted curve at half-maximal effect
# In short: as §2
# [8] = qHTS of pediatric cancer cell lines to identify multiple opportunities for drug repurposing: Primary screen for SK-N-SH cells (AID 1347098); also: nearly all actives have a fitted effect of over 65% in size; also: potency is read from the fitted curve at half-maximal effect
# In short: (§4)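 Cells (500-1,000/well) rested 5 h, then received compounds for 48 h; metabolically active cells were measured by CellTiter-Glo luminescence. Final concentrations spanned up to 46 µM (MIPE, 11-point) or 0.59 nM-46 µM (NPC, 8-point) in primary screens, 11-point in follow-ups.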
# [9] = qHTS of pediatric cancer cell lines to identify multiple opportunities for drug repurposing: Primary screen for NB1643 cells (AID 1347099); also: nearly all actives have a fitted effect of over 50% in size; also: potency is read from the fitted curve at half-maximal effect
# In short: as §2
# [10] = qHTS of pediatric cancer cell lines to identify multiple opportunities for drug repurposing: Primary screen for BT-12 cells (AID 1347101); also: nearly all actives have a fitted effect of over 25% in size; also: potency is read from the fitted curve at half-maximal effect
# In short: as §4
# [11] = qHTS of pediatric cancer cell lines to identify multiple opportunities for drug repurposing: Primary screen for Rh18 cells (AID 1347102); also: nearly all actives have a fitted effect of over 65% in size
# In short: as §3
# [12] = qHTS of pediatric cancer cell lines to identify multiple opportunities for drug repurposing: Primary screen for RD cells (AID 1347104); also: nearly all actives have a fitted effect of over 55% in size; also: potency is read from the fitted curve at half-maximal effect
# In short: as §2
# [13] = qHTS of pediatric cancer cell lines to identify multiple opportunities for drug repurposing: Primary screen for NB-EBc1 cells (AID 1347095); also: potency is read from the fitted curve at half-maximal effect
# In short: as §2
# [14] = qHTS of pediatric cancer cell lines to identify multiple opportunities for drug repurposing: Primary screen for LAN-5 cells (AID 1347100); also: potency is read from the fitted curve at half-maximal effect
# In short: as §3
# [15] = qHTS of pediatric cancer cell lines to identify multiple opportunities for drug repurposing: Primary screen for OHS-50 cells (AID 1347103); also: nearly all actives have a fitted effect of over 40% in size; also: potency is read from the fitted curve at half-maximal effect
# In short: as §4
# [16] = qHTS of pediatric cancer cell lines to identify multiple opportunities for drug repurposing: Primary screen for A673 cells (AID 1347092); also: nearly all actives have a fitted effect of over 45% in size; also: potency is read from the fitted curve at half-maximal effect
# In short: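 Luminescence from CellTiter-Glo, taken after 15 min at room temperature, served as the proxy for metabolically active cells following 48 h treatment. Both potency and efficacy were taken from curves fitted to the titration data.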
SMILES,Potency [1],Potency [2],Potency [3],Potency [4],Potency [5],Potency [6],Potency [7],Potency [8],Potency [9],Potency [10],Potency [11],Potency [12],Potency [13],Potency [14],Potency [15],Potency [16]
Cc1cccc(C)c1NC(=O)CN1CCN(CCCC(c2ccc(F)cc2)c2ccc(F)cc2)CC1,inactive,inactive,21.1 µM (active),inactive,inactive,inactive,inactive,inactive,inactive,inactive,inactive,inactive,,,,
Cc1c(F)c(N2CCNC(C)C2)cc2c1c(=O)c(C(=O)O)cn2C1CC1 (centres undefined),inactive,inactive,inactive,inactive,inactive,inactive,inactive,,inactive,inactive,inactive,inactive,inactive,inactive,inactive,
COc1cc2c(cc1OC)C(C(C(=O)N(CCc1ccc(OC)c(OC)c1OC)CCc1ccc(OC)c(OC)c1OC)c1ccccc1)=NCC2 (centres undefined),inactive,inactive,inactive,,,,inactive,,,,inactive,inactive,inactive,inactive,,inactive
CCCCCCCCCCCCCCNCCO,inactive,inactive,inactive,inactive,inactive,inactive,inactive,inactive,inactive,inactive,,inactive,inactive,inactive,,
O=C1OCCN1/N=C/c1ccc([N+](=O)[O-])o1,inactive,inactive,inactive,inactive,inactive,inactive,inactive,,,inactive,inactive,,inactive,inactive,inactive,
CC(=O)Oc1ccc(C(=C2CCCCC2)c2ccc(OC(C)=O)cc2)cc1,inactive,inactive,inactive,inactive,inactive,inactive,inactive,inactive,inactive,inactive,inactive,,inactive,inactive,inactive,
NC(=O)CC[C@@H]1NC(=O)[C@H](Cc2ccccc2)NC(=O)[C@H](Cc2ccc(O)cc2)NC(=O)CCSSC[C@@H](C(=O)N2CCC[C@H]2C(=O)N[C@@H](CCCN=C(N)N)C(=O)NCC(N)=O)NC(=O)[C@H](CC(N)=O)NC1=O,inactive,inactive,inactive,inactive,inactive,inactive,inactive,,inactive,inactive,inactive,inactive,inactive,inactive,inactive,
CNCC[C@@H](Oc1ccccc1C)c1ccccc1,inactive,inactive,inactive,inactive,inactive,inactive,,inactive,inactive,inactive,inactive,inactive,inactive,inactive,,
O=C1OC(c2ccc(O)cc2)(c2ccc(O)cc2)c2ccccc21,inactive,inactive,inactive,inactive,inactive,inactive,inactive,,,inactive,,inactive,inactive,inactive,inactive,
COC(=O)[C@@H]1CC2=CC(=O)CC[C@]2(C)[C@@]23O[C@@H]2C[C@@]2(C)[C@@H](CC[C@@]24CCC(=O)O4)[C@H]13,inactive,inactive,inactive,inactive,inactive,inactive,inactive,inactive,inactive,inactive,inactive,inactive,inactive,inactive,inactive,
C[C@]12C=CC(=O)C=C1[C@@H](F)C[C@@H]1[C@@H]2[C@@H](O)C[C@@]2(C)[C@H]1CC[C@]2(O)C(=O)CO,inactive,inactive,inactive,inactive,inactive,inactive,inactive,inactive,inactive,inactive,inactive,,inactive,inactive,inactive,
Cc1nc2n(c(=O)c1CCN1CCC(c3noc4cc(F)ccc34)CC1)CCC[C@H]2O,inactive,inactive,inactive,inactive,inactive,inactive,inactive,,inactive,inactive,inactive,inactive,inactive,inactive,inactive,
C=CCc1ccc(O)c(OC)c1,inactive,inactive,inactive,inactive,inactive,inactive,inactive,inactive,inactive,inactive,inactive,inactive,inactive,inactive,inactive,
CCCC(=O)Nc1ccc(OCC(O)CNC(C)C)c(C(C)=O)c1 (centres undefined),inactive,inactive,inactive,inactive,inactive,inactive,,,inactive,inactive,inactive,inactive,inactive,inactive,inactive,
COc1cc(-c2ccc(=O)[nH]n2)ccc1OC(F)F,inactive,inactive,inactive,inactive,inactive,inactive,,,inactive,inactive,inactive,inactive,inactive,inactive,inactive,
CC(C)(Oc1ccc(Cl)cc1)C(=O)O,inactive,inactive,inactive,inactive,inactive,inactive,inactive,inactive,inactive,inactive,,inactive,inactive,inactive,inactive,
Cc1cc(N)c2cc(NC(=O)Nc3ccc4nc(C)cc(N)c4c3)ccc2n1,inactive,inactive,inactive,inactive,inactive,inactive,inactive,,,inactive,inactive,,inactive,inactive,inactive,

SMILES,Potency [1],Potency [2],Potency [3],Potency [4],Potency [5],Potency [6],Potency [7],Potency [8],Potency [9],Potency [10],Potency [11],Potency [12],Potency [13],Potency [14],Potency [15],Potency [16]
CN1[C@@H]2CC[C@H]1CC(OC(=O)c1c[nH]c3ccccc13)C2 (some centres undefined),inactive,inactive,inactive,inactive,inactive,inactive,inactive,,inactive,inactive,inactive,inactive,inactive,inactive,inactive,
CO/N=C1\CN(c2nc3c(cc2F)c(=O)c(C(=O)O)cn3C2CC2)CC1CN (centres undefined),inactive,inactive,inactive,inactive,inactive,inactive,inactive,inactive,,,inactive,inactive,inactive,inactive,inactive,
COc1cc2c(cc1OC)[C@@H]1CC(=O)[C@@H](CC(C)C)CN1CC2,inactive,inactive,inactive,inactive,inactive,inactive,inactive,inactive,inactive,inactive,inactive,,inactive,inactive,,
OC[C@H]1O[C@H](O[C@]2(CCl)O[C@H](CCl)[C@@H](O)[C@@H]2O)[C@H](O)[C@@H](O)[C@H]1Cl,inactive,inactive,inactive,inactive,inactive,inactive,inactive,inactive,inactive,inactive,inactive,inactive,inactive,inactive,inactive,
CC(=O)O[C@]1(C(C)=O)CC[C@H]2[C@@H]3C[C@H](C)C4=CC(=O)CC[C@]4(C)[C@H]3CC[C@@]21C,inactive,inactive,inactive,33.5 µM (active),inactive,inactive,,,inactive,,inactive,,inactive,,24.6 µM (active),
CN1CCN(C(c2ccccc2)c2ccccc2)CC1,inactive,inactive,inactive,inactive,inactive,inactive,inactive,,inactive,inactive,inactive,inactive,inactive,inactive,,
Cc1c(C(C)C)c(=O)n(-c2ccccc2)n1C,inactive,inactive,inactive,inactive,inactive,inactive,inactive,inactive,inactive,inactive,inactive,inactive,inactive,inactive,inactive,
CC(=O)OCC(=O)[C@@]1(OC(C)=O)[C@@H](C)C[C@H]2[C@@H]3C[C@H](F)C4=CC(=O)C=C[C@]4(C)[C@@]3(F)[C@@H](O)C[C@@]21C,inactive,inactive,inactive,inactive,inactive,inactive,inactive,inactive,,inactive,inactive,,inactive,inactive,inactive,
COC(=O)C1=C(C)NC(C)=C(C(=O)O[C@@H]2CCCN(Cc3ccccc3)C2)[C@@H]1c1cccc([N+](=O)[O-])c1,inactive,inactive,,,,,,30.7 µM (active),inactive,,,inactive,,,19.5 µM (active),
O=C(N/N=C/c1ccccc1O)c1ccncc1,23.6 µM (active),4.22 µM (active),,,11 µM (active),,,,,6.17 µM (active),,,18.8 µM (active),2.99 µM (active),5.5 µM (active),
Cc1c(C)n(CCN(C)C)c2ccc(C(=O)OCCN(C)C)cc12,inactive,inactive,inactive,,inactive,inactive,inactive,,inactive,,inactive,inactive,inactive,inactive,inactive,
Oc1c(Cl)cc(Cl)cc1Sc1cc(Cl)cc(Cl)c1O,inactive,inactive,,,inactive,inactive,,,,inactive,inactive,inactive,,,,inactive
Cc1c(C)n(Cc2ccccc2)c2ccc(C(=O)OCCN(C)C)cc12,inactive,inactive,,,inactive,inactive,,,inactive,,,inactive,,inactive,,inactive
COc1cccc2c1C(=O)c1c(O)c3c(c(O)c1C2=O)C[C@@](O)(C(=O)CO)C[C@@H]3O[C@H]1C[C@H](N)[C@H](O)[C@H](C)O1,0.745 µM (active),4.22 µM (active),,0.668 µM (active),0.347 µM (active),13.3 µM (active),13.3 µM (active),0.217 µM (active),0.473 µM (active),1.38 µM (active),,2.37 µM (active),0.133 µM (active),,1.1 µM (active),1.06 µM (active)
CCN(CCCc1ccccc1)CCCc1ccccc1,inactive,inactive,,,,inactive,inactive,,,,,,inactive,inactive,,inactive
O=C1[C@H]2CCCC[C@H]2C(=O)N1CCCCN1CCN(c2nsc3ccccc23)CC1,inactive,inactive,,inactive,inactive,inactive,,inactive,inactive,,inactive,,inactive,,,
